# Measurements from the supplement of paper PMC8253809.
# Where “and” joins values, the source holds several entries; their conditions need not be identical. Equal entries are not always repeated.
# Columns and labels:
# Assay in all cases: growth inhibition (% activity, log2 RLU normalised to DMSO / staurosporine); higher = more growth inhibition
# Conditions in all cases: 33 µM
# DIPGX29 = test system: DIPGX29 (H3.3 K27M diffuse intrinsic pontine glioma line)
# Method in brief: (§1)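 Approved drugs, at a single final concentration of about 33 μM, were applied in triplicate to pHGG cell lines and H9-derived neural stem cells for 7 days at 37 °C, 5% CO2. The growth-inhibition value is the replicate median of log2-transformed CellTiter-Glo luminescence normalised per plate to % activity between solvent and positive control wells.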
# DIPGX37 = test system: DIPGX37 (H3.3 K27M diffuse intrinsic pontine glioma line)
# Method in brief: as §1
# DIPGX7 = test system: DIPGX7 (H3.3 K27M diffuse intrinsic pontine glioma line)
# Method in brief: as §1
# DIPGX9 = test system: DIPGX9 (diffuse intrinsic pontine glioma line)
# Method in brief: as §1
# HGGX39 = test system: HGGX39 (paediatric high-grade glioma line)
# Method in brief: as §1
# HGGX6 = test system: HGGX6 (H3.3 G34R paediatric high-grade glioma line)
# Method in brief: as §1
# HNSC = test system: HNSC
# Method in brief: as §1
# SUDIPGIV = test system: SUDIPGIV (diffuse intrinsic pontine glioma line)
# Method in brief: as §1
# SUDIPGVI = test system: SUDIPGVI (diffuse intrinsic pontine glioma line)
# Method in brief: as §1
# SUDIPGXIII = test system: SUDIPGXIII (diffuse intrinsic pontine glioma line)
# Method in brief: as §1
Compound,growth inhibition (DIPGX29),growth inhibition (DIPGX37),growth inhibition (DIPGX7),growth inhibition (DIPGX9),growth inhibition (HGGX39),growth inhibition (HGGX6),growth inhibition (HNSC),growth inhibition (SUDIPGIV),growth inhibition (SUDIPGVI),growth inhibition (SUDIPGXIII)
C=C1CC[C@H](O)C/C1=C/C=C1\CCC[C@]2(C)[C@@H]([C@H](C)/C=C/[C@H](C)C(C)C)CC[C@@H]12,3.21%,5.04%,5.34%,3.65%,7.46%,4.35%,9.22%,3.53%,4.49%,0.866%
CCCCCCCCCC(=O)NC1C(Oc2c3cc4cc2Oc2ccc(cc2Cl)C(OC2OC(CO)C(O)C(O)C2NC(C)=O)C2NC(=O)C(NC(=O)C4NC(=O)C4NC(=O)C(Cc5ccc(c(Cl)c5)O3)NC(=O)C(N)c3ccc(O)c(c3)Oc3cc(O)cc4c3)c3ccc(O)c(c3)-c3c(OC4OC(CO)C(O)C(O)C4O)cc(O)cc3C(C(=O)O)NC2=O)OC(CO)C(O)C1O (stereo not given),-0.31%,0.115%,0.155%,0.4%,-1.12%,-0.793%,0.958%,-1.1%,0.462%,2.06%
CC[C@H](C)[C@H](N)C1=N[C@H](C(=O)N[C@@H](CC(C)C)C(=O)N[C@H](CCC(=O)O)C(=O)N[C@H](C(=O)N[C@H]2CCCCNC(=O)[C@H](CC(N)=O)NC(=O)[C@@H](CC(=O)O)NC(=O)[C@H](Cc3cnc[nH]3)NC(=O)[C@@H](Cc3ccccc3)NC(=O)[C@H]([C@@H](C)CC)NC(=O)[C@@H](CCCN)NC2=O)[C@@H](C)CC)CS1,0.716%,-3.59%,2.09%,-0.221%,2.77%,-1.08%,1.3%,0.589%,-1.54%,-1.26%
NS(=O)(=O)c1cc2c(cc1Cl)N=C(CSCc1ccccc1)NS2(=O)=O,-2.8%,-0.538%,-2.64%,-1.82%,-3.59%,-4.3%,3.58%,-1.69%,-6.04%,-0.239%
Cc1nc2n(c(=O)c1CCN1CCC(c3noc4cc(F)ccc34)CC1)CCCC2O (stereo not given),-0.21%,-0.0675%,0.542%,0.251%,1.52%,-1.12%,23.4%,2.36%,-0.7%,-0.0722%
CNS(=O)(=O)CCc1ccc2[nH]cc(C3CCN(C)CC3)c2c1,0.0879%,3.2%,0.944%,1.8%,1.37%,-0.244%,1.62%,1.09%,2.79%,-1.47%
NCC[C@H](O)C(=O)N[C@@H]1C[C@H](N)[C@@H](O[C@H]2O[C@H](CN)[C@@H](O)[C@H](O)[C@H]2O)[C@H](O)[C@H]1O[C@H]1O[C@H](CO)[C@@H](O)[C@H](N)[C@H]1O,-1.74% and 1.77%,-1.47% and 4.24%,-2.3% and 3.01%,-2.19% and 1.75%,-0.158% and 4.96%,-2.78% and 2.92%,-1.9% and 2.1%,-1.35% and 2.18%,-1.89% and 2.2%,-0.125% and 0.203%
O=C1O[C@H]([C@@H](O)CO)C(O)=C1O,-0.099%,2.39%,0.0255%,-1.21%,1.99%,-2.25%,2.06%,0.144%,-0.209%,-0.259%
CS(=O)(=O)c1ccc([C@@H](O)[C@@H](CO)NC(=O)C(Cl)Cl)cc1,7.76%,3.94%,4.74%,7.6%,16.3%,5.24%,15.1%,35%,5.62%,20%
Cc1ncc([N+](=O)[O-])n1CCO,-0.678%,-1.76%,-1.15%,0.881%,1.6%,-4.16%,22.3%,0.605%,0.0318%,-3.67%
CO[C@H]1C[C@@H]2CC[C@@H](C)[C@@](O)(O2)C(=O)C(=O)N2CCCC[C@H]2C(=O)O[C@H]([C@H](C)C[C@@H]2CC[C@@H](OC(=O)C(C)(CO)CO)[C@H](OC)C2)CC(=O)[C@H](C)/C=C(\C)[C@@H](O)[C@@H](OC)C(=O)[C@H](C)C[C@H](C)/C=C/C=C/C=C/1C,1.36%,0.103%,4.97%,14%,6.98%,5.24%,3.52%,1.47%,3.49%,-0.989%
Nc1nc2c(ncn2COCCO)c(=O)[nH]1,-1.73%,1.12%,1.01%,0.254%,1.26%,-2.13%,5.44%,-0.972%,-0.331%,0.201%
CCCc1nc(C(C)(C)O)c(C(=O)OCc2oc(=O)oc2C)n1Cc1ccc(-c2ccccc2-c2nnn[nH]2)cc1,-1%,0.0168%,-0.622%,0.493%,-1.5%,-3.62%,12.4%,-1.28%,-2.12%,-2.02%
O=C([O-])C(O)[C@H](O)[C@@H](O)[C@H](O)[C@H](O)CO.O=C([O-])C(O)[C@H](O)[C@@H](O)[C@H](O)[C@H](O)CO.[Ca+2] (stereo not given in full),2.16%,4.54%,2.65%,1.24%,2.2%,1.87%,2.4%,0.563%,2.72%,-0.395%
CC[C@]1(O)C[C@@H]2CN(CCc3c([nH]c4ccccc34)[C@@](C(=O)OC)(c3cc4c(cc3OC)N(C)[C@H]3[C@@](O)(C(=O)OC)[C@H](OC(C)=O)[C@]5(CC)C=CCN6CC[C@]43[C@@H]65)C2)C1,13%,14%,13.2%,22%,17.1%,11.5%,55.5%,32%,16.1%,18.3%
Cc1ccccc1C(=O)Nc1ccc(C(=O)N2CCCC(O)c3cc(Cl)ccc32)c(C)c1 (stereo not given),1.7%,2.36%,1.66%,1.96%,5.63%,2.91%,3.21%,2.35%,3.58%,0.514%
Nc1ccc(S(=O)(=O)Nc2ccccn2)cc1,0.131%,-0.785%,-0.925%,-0.171%,0.333%,0.609%,0.764%,-1.02%,1.15%,-1.65%
CCC(CC)[C@H](NC(C)=O)[C@@H]1[C@H](O)[C@@H](C(=O)O)C[C@H]1NC(=N)N,-0.417%,-0.255%,-0.771%,-0.84%,-1.05%,-1.09%,-1.8%,-0.387%,-0.749%,2.27%
COc1ccc2cc(CCC(C)=O)ccc2c1,-3.29%,-0.34%,1.11%,-2.24%,0.174%,-2.89%,31.7%,-0.544%,-8.13%,3.04%
CCn1cc(C(=O)O)c(=O)c2cc(F)c(N3CCN(C)CC3)cc21,0.946%,0.351%,1.65%,1.44%,2.84%,0.565%,3.22%,1.47%,1.27%,1.57%

Compound,growth inhibition (DIPGX29),growth inhibition (DIPGX37),growth inhibition (DIPGX7),growth inhibition (DIPGX9),growth inhibition (HGGX39),growth inhibition (HGGX6),growth inhibition (HNSC),growth inhibition (SUDIPGIV),growth inhibition (SUDIPGVI),growth inhibition (SUDIPGXIII)
CCC[C@@H]1C[C@@H](C(=O)N[C@@H]([C@H]2O[C@H](SC)[C@H](O)[C@@H](O)[C@H]2O)[C@H](C)Cl)N(C)C1,1.54% and 0.31%,0.378% and 0.388%,2.54% and -0.297%,-0.222% and -0.00863%,1.92% and 0.31%,0.389% and -3.2%,3.24% and 18.2%,2.02% and 2.11%,2.1% and -0.349%,-1.04% and -3.03%
Clc1ccccc1CN1CCc2sccc2C1,1.5%,3.08%,2.39%,2.4%,4.15%,0.755%,1.29%,0.722%,3.23%,1.33%
CCn1cc(C(=O)O)c(=O)c2cnc(N3CCCC3)nc21,-2.15%,-2.01%,-0.632%,-0.749%,-1.43%,0.0128%,-2.86%,-0.463%,-0.722%,-2.7%
C[C@H](CS)C(=O)N1CCC[C@H]1C(=O)O,0.445%,-0.171%,1.27%,1.57%,1.84%,-1.72%,2.42%,-0.14%,-0.111%,-0.989%
CC1(C)O[C@@H]2[C@@H](CO[C@@]3(COS(N)(=O)=O)OC(C)(C)O[C@@H]23)O1,-3.02%,-1.66%,-1.31%,-2.57%,-2.13%,-3.4%,-3.88%,-3.39%,-3.08%,-0.599%
O=P(O)(O)C(O)(Cn1ccnc1)P(=O)(O)O,0.235%,2.6%,0.072%,1.97%,2.08%,1.84%,1.26%,1.08%,4.43%,-0.376%
C[C@H]1O[C@H](O[C@H]2[C@H](O)[C@@H](O)[C@@H](O[C@H]3[C@H](O)[C@@H](O)C(O)O[C@@H]3CO)O[C@@H]2CO)[C@H](O)[C@@H](O)[C@@H]1N[C@H]1C=C(CO)[C@@H](O)[C@H](O)[C@H]1O (stereo not given in full),-1.13%,-1.58%,-0.631%,-1.81%,-1.75%,-0.366%,-2.81%,-2.71%,-0.59%,-0.463%
CCN(CC)CC(=O)Nc1c(C)cccc1C,1.31%,0.211%,2.14%,1.09%,2.87%,0.583%,1.55%,0.232%,2.37%,1.3%
COc1c(C)c2c(c(O)c1C/C=C(\C)CCC(=O)OCCN1CCOCC1)C(=O)OC2,17.5%,14.5%,10.6%,15.1%,17.2%,15.1%,65.5%,8.44%,8.42%,7.66%
CNC[C@H](O)c1cccc(O)c1,0.744%,-0.539%,2.1%,0.894%,4.28%,0.958%,3.62%,0.826%,0.615%,0.446%
COc1cc(/C=C/C(=O)CC(=O)/C=C/c2ccc(O)c(OC)c2)ccc1O,-0.948%,1.27%,1.4%,0.547%,0.698%,1.98%,-1.04%,-2.56%,0.323%,-11.1%
CCCCOc1ccc(OCCCN2CCOCC2)cc1,5.55%,2.14%,14.7%,1.12%,8.05%,7.63%,5.68%,1.4%,1.31%,1.81%
Cc1cccc(Nc2ccccc2C(=O)O)c1C,-4%,-1.52%,3.05%,-3.62%,-3.34%,-4.45%,9.87%,-8.08%,-6.14%,-0.652%
CCN(CC)CCOc1ccc(C(=C(Cl)c2ccccc2)c2ccccc2)cc1,26.6%,11.7%,45.2%,12.3%,36.3%,28%,63.5%,32.8%,1.14%,0.221%
NC(=O)OCC(COC(N)=O)c1ccccc1,1.09%,2.98%,1.52%,0.912%,0.666%,0.329%,2.74%,0.15%,2.19%,1.32%
Cc1cc(C)nc(NS(=O)(=O)c2ccc(N)cc2)n1,-2.92%,0.0741%,-1.22%,-1.22%,-1.68%,-2.24%,4.45%,-1.47%,-1.67%,0.778%
CC(=O)OCC(=O)[C@@]12N=C(C)O[C@@H]1C[C@H]1[C@@H]3CCC4=CC(=O)C=C[C@]4(C)[C@H]3[C@@H](O)C[C@@]12C,2.06%,0.767%,0.297%,4.71%,3.17%,0.221%,1.26%,-3.7%,-1.31%,-1.39%
CS(=O)(=O)c1ccc([C@@H](O)[C@@H](CF)NC(=O)C(Cl)Cl)cc1,3.83%,-0.106%,1.63%,2.53%,12.9%,5.33%,15.9%,24.6%,2.59%,38%
CCOC(=O)[C@H](CCc1ccccc1)N[C@@H](C)C(=O)N1CCC[C@H]1C(=O)O,1.73%,-8.18%,0.205%,0.307%,0.569%,-0.623%,1.11%,-1.94%,-1.02%,-3.41%
OC(CCN1CCCCC1)(c1ccccc1)C1CC2C=CC1C2 (stereo not given),-0.000402%,-2.1%,1.09%,-1.44%,-1.06%,-1.38%,0.31%,-2.82%,-4.33%,1%
